From PubChem BioAssay (NCI)
About 79,000 compounds went through this panel and 15% of them were active in at least one assay; those are over-represented in the sample as a whole. Active and inactive are the calls of the source. Cut-off read from the data, not from the text of the source: active = growth inhibition above about 70%; inactive = the rest.

Experiments:
[1] = NCI Yeast Anticancer Drug Screen. Data for the rad52 strain (AID 147);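 note: 0% = growth of vehicle-treated control cultures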; details: S. cerevisiae rad52 mutant growth inhibition, active compounds read high
Procedure, shortened: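 Genetically altered yeast (DNA damage repair defect) treated with compound; inhibition calculated relative to vehicle.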

[2] = NCI Yeast Anticancer Drug Screen. Data for the wt1 strain (AID 149);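 note: 0% = growth of vehicle-treated wt1 cultures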; details: S. cerevisiae wt1 strain (SPY 50644) growth inhibition, active compounds read high
Procedure, shortened: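 Each compound is tested on wt1 yeast and the loss of growth versus vehicle gives the inhibition value.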

[3] = NCI Yeast Anticancer Drug Screen. Data for the rad50EPP+ strain (AID 151);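 note: 0% = growth of vehicle-treated control cultures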; details: S. cerevisiae rad50 mutant strain, active compounds read high
Procedure, shortened: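 Strain rad50EPP+; compound exposure; % growth inhibition vs vehicle.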

[4] = NCI Yeast Anticancer Drug Screen. Data for the mgt1 strain (AID 153); details: S. cerevisiae mgt1 mutant growth inhibition, active compounds read high
Procedure, shortened: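 Read-out: yeast growth inhibition vs vehicle control. Strain mgt1, drawn from a panel altered in DNA damage repair or cell cycle control.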

[5] = NCI Yeast Anticancer Drug Screen. Data for the rad50 strain (AID 155);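 note: 0% = growth of vehicle-only cultures of the same strain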; details: S. cerevisiae rad50 strain growth inhibition, active compounds read high
Procedure, shortened: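 Vehicle-treated cultures provide the reference for the growth inhibition reported for compound-exposed, repair-deficient yeast.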

[6] = NCI Yeast Anticancer Drug Screen. Data for the mec2-1 strain (AID 157); details: S. cerevisiae mec2-1 strain, active compounds read high
Procedure, shortened: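 Cells of the genetically defined mec2-1 yeast strain are incubated with test compound. Inhibition of growth is calculated against vehicle-treated controls.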

[7] = NCI Yeast Anticancer Drug Screen. Data for the rad14 strain (AID 159);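 note: 0% = growth of vehicle-treated control cultures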; details: S. cerevisiae rad14 strain growth inhibition, active compounds read high
Procedure, shortened: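 Inhibition of growth is reported for a repair-deficient yeast mutant following compound treatment, calculated relative to cultures that received vehicle.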

[8] = NCI Yeast Anticancer Drug Screen. Data for the sgs1 mgt1 strain (AID 161);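 note: 0% = growth of cultures given vehicle only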; details: S. cerevisiae sgs1 mgt1 strain, active compounds read high
Procedure, shortened: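 Test agents were incubated with a DNA-repair-mutant yeast strain. Growth was then read and compared against vehicle-treated controls.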

[9] = NCI Yeast Anticancer Drug Screen. Data for the CLN2oe strain (AID 163);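 note: 0% = growth of vehicle-only control cultures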; details: S. cerevisiae CLN2oe strain, active compounds read high
Procedure, shortened: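 Strain altered in cell-cycle control, incubated with compound; growth compared to solvent-treated controls.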

[10] = NCI Yeast Anticancer Drug Screen. Data for the cln2 rad14 strain (AID 165);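 note: 0% = growth equal to vehicle treated cultures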; details: S. cerevisiae cln2 rad14 strain, active compounds read high
Procedure, shortened: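 The screen exposed genetically defined yeast (cln2 rad14) to test compounds and scored growth inhibition relative to vehicle-treated controls.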

[11] = NCI Yeast Anticancer Drug Screen. Data for the bub3 strain (AID 167); details: S. cerevisiae bub3 mutant strain, active compounds read high
Procedure, shortened: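 Mutant yeast screening strain plus compound; vehicle-treated cultures serve as the 0% inhibition reference.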

[12] = NCI Yeast Anticancer Drug Screen. Data for the wt2 strain (AID 169); details: S. cerevisiae wt2 strain growth inhibition, active compounds read high
Procedure, shortened: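 Steps: yeast strain treated with compound; growth recorded; inhibition calculated relative to cultures given vehicle alone.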

[13] = NCI Yeast Anticancer Drug Screen. Data for the mlh1 strain (AID 171);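 note: 0% = growth of vehicle-treated control cultures of the same strain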; details: S. cerevisiae mlh1 strain growth inhibition, active compounds read high
Procedure, shortened: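 Yeast screen: mutant strain plus compound, growth scored against vehicle control wells.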

[14] = NCI Yeast Anticancer Drug Screen. Data for the sgs1 strain (AID 173);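 note: 0% = growth of vehicle-only control cultures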; details: S. cerevisiae sgs1 mutant, active compounds read high
Procedure, shortened: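 Inhibition of yeast growth served as the measure. The mutant strain was treated with each compound, and growth was normalised to cultures receiving vehicle alone.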

[15] = NCI Yeast Anticancer Drug Screen. Data for the mlh1 rad18 strain (AID 175); details: S. cerevisiae mlh1 rad18 strain growth inhibition, active compounds read high
Procedure, shortened: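 Compound-treated yeast growth, normalised to vehicle controls. Strain bears defined DNA repair mutations.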

[16] = NCI Yeast Anticancer Drug Screen. Data for the rad18 strain (AID 177); details: S. cerevisiae rad18 mutant growth inhibition, active compounds read high
Procedure, shortened: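 Inhibition values reflect reduced yeast growth compared with vehicle-treated controls, using a strain engineered with a DNA damage repair defect.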

[17] = at 5.0 µM (retest, dose inferred, filed as 0.5)
[18] = at 50.0 µM (retest, dose inferred, filed as 5.0)

Measured: growth inhibition

CC1=NOC(=O)/C1=C/c1ccc2c(c1)OCO2
inactive: [1]; at 1.2 µM 0% | [1]; at 3.7 µM 4% | [1]; at 11.0 µM 17% | [1]; at 33.0 µM 32% | [1]; at 100.0 µM 39% | [2]; at 1.2 µM 5% | [2]; at 3.7 µM 0% | [2]; at 11.0 µM 2% | [2]; at 33.0 µM 6% | [2]; at 100.0 µM 13% | [3]; at 1.2 µM 6% | [3]; at 3.7 µM 5% | [3]; at 11.0 µM 41% | [3]; at 33.0 µM 47% | [4]; at 1.2 µM -4% | [4]; at 3.7 µM 1% | [4]; at 11.0 µM 1% | [4]; at 33.0 µM -10% | [4]; at 100.0 µM 9% | [5]; at 1.2 µM 1% | [5]; at 3.7 µM 3% | [5]; [17] 0% | [5]; at 11.0 µM 26% | [5]; at 33.0 µM 49% | [5]; [18] 24% | [5]; at 100.0 µM 59% | [6]; at 1.2 µM 0% | [6]; at 3.7 µM -1% | [6]; [17] 13% | [6]; at 11.0 µM 10% | [6]; at 33.0 µM 12% | [6]; at 100.0 µM 28% | [7]; at 1.2 µM 2% | [7]; at 3.7 µM 2% | [7]; at 11.0 µM 7% | [7]; at 33.0 µM 11% | [7]; at 100.0 µM 29% | [8]; [17] 23% | [8]; [18] 58% | [8]; at 50.0 µM 65.5% | [9]; at 1.2 µM -5% | [9]; at 3.7 µM 3% | [9]; at 11.0 µM 9% | [9]; at 33.0 µM 15% | [9]; at 100.0 µM 9% | [10]; [17] 2% | [10]; [18] 51% | [10]; at 50.0 µM 20.4% | [11]; at 1.2 µM -5% | [11]; at 3.7 µM -1% | [11]; [17] 19% | [11]; at 11.0 µM 3% | [11]; at 33.0 µM 3% | [11]; [18] 30% | [11]; at 100.0 µM 18% | [12]; at 1.2 µM 2% | [12]; at 3.7 µM 0% | [12]; at 11.0 µM 8% | [12]; at 33.0 µM 12% | [12]; at 100.0 µM 13% | [13]; at 1.2 µM 3% | [13]; at 3.7 µM 1% | [13]; at 11.0 µM 6% | [13]; at 33.0 µM 20% | [13]; at 100.0 µM 26% | [14]; at 1.2 µM 1% | [14]; at 3.7 µM 1% | [14]; at 11.0 µM 10% | [14]; at 33.0 µM 19% | [14]; at 100.0 µM 23% | [15]; [17] 23% | [15]; at 50.0 µM 48.6% | [16]; at 1.2 µM 2% | [16]; at 3.7 µM -12% | [16]; at 11.0 µM 10% | [16]; at 33.0 µM 36% | [16]; at 100.0 µM 61%
active: [3]; at 100.0 µM 87% | [5]; at 50.0 µM 82.2% | [6]; [18] 83% | [6]; at 50.0 µM 78.6% | [11]; at 50.0 µM 70.5% | [15]; [18] 81%
